Assay outcomes from PubChem.
Most compounds without a hit are left out; they make up all but 5.5% or so of the library.
Six1-Eya2 inh: inhibitors of human Six1/Eya2 interaction. Q15475+O00167. AlphaScreen GST-Six1/His-Eya2 binding, biochemical; active compounds read low. activity change, % (no concentration beside the values). 360,000 compounds, 0.56% hits. AID 651725; in the data active = activity change below about -65%; inconclusive = mostly about -30% to -63%
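AlphaScreen with GST-Six1 and His-Eya2 (5X mix: 250 nM and 500 nM), glutathione donor and nickel acceptor beads; buffer 50 mM Tris pH 8.0, 300 mM NaCl, 1 mM TCEP; 1 h at 37 C in the dark.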
CBFb-RUNX1 inh: blocks binding between human CBF-beta and RUNX1; 230,000 tested, under 10 active; AID 1477; AlphaScreen CBFb-His/RUNX1-biotin binding, biochemical; Q01196+Q13951; Potency, µM (series often up to 59.8 µM), most hits filed as inhibitors
Target sequence (Q01196 whole entry, looked up): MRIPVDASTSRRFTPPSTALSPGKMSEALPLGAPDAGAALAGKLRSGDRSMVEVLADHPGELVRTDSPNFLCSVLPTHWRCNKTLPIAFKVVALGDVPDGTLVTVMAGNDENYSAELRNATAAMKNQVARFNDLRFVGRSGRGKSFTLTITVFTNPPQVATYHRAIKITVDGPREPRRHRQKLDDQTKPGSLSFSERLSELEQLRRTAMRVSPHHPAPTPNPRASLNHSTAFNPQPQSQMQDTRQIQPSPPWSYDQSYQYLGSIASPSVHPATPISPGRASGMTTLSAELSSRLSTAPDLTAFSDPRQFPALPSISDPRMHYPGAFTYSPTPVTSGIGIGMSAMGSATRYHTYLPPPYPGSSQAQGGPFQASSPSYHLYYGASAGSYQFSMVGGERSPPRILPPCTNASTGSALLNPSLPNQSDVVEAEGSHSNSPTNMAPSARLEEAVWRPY
Target sequence (Q13951 whole entry, looked up): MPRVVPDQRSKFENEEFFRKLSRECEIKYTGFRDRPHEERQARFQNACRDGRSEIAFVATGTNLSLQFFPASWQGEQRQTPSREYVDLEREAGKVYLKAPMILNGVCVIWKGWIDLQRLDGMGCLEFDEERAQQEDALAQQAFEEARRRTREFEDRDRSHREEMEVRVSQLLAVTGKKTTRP
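Bead-based AlphaScreen assay; binding partners His-tagged CBF-beta and biotinylated RUNX1 at 30 nM each. Compound exposure 15 min after a 20-min protein preincubation; bead step 90 min; all steps at room temperature.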
MBNL1-CUG inh: inhibitors of human MBNL1 binding to CUG repeat RNA; 280,000 compounds, 0.036% hits; Potency, µM (highest dose often 57.5 µM), usual class: inhibitors; AID 2675; TR-FRET MBNL1-His/biotin-(CUG)12 binding, 665/545 ratio; Q9NR56; active = well fitted inhibition curve with a large enough effect in the signal ratio, with a control signal flat, not every such curve was filed as active; inconclusive = small, poorly fitted or top-dose-only effect, or effect the other way, or a change in a side signal; inactive = no such curve, though single readings can be large or run the other way; the % refers to the signal ratio
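Compounds (final 92 nM to 58 uM) are added to His-tagged MBNL1 and biotin-(CUG)12, then terbium anti-His antibody and streptavidin-XL665 (5 nM final). After 60 min at room temperature, the 665/545 nm ratio is read.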
RORgamma inh: inhibitors of mouse ROR gamma transcriptional activity; Potency, µM (top dose mostly 53.6 µM), most hits filed as inhibitors; P51450; Drosophila S2 Gal4-RORgamma UAS-luciferase reporter, 20 h; AID 2551; 310,000 compounds, 5.4% hits; note: nearly all actives have a fitted effect of over 60% in size
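A Gal4/UAS one-hybrid system in insect cells: metallothionein-promoter Gal4–ROR gamma fusion plus Photinus luciferase reporter. Copper sulfate 700 uM final, 20 hr ambient incubation, luminescent detection after 10 min with reagent.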
VP16 counter: inhibits Gal4-VP16 luciferase reporter, ROR gamma counter-screen | Drosophila S2 Gal4-VP16 UAS-luciferase, luminescence, 20 h | Potency, µM (highest dose often 53.6 µM), most hits filed as inhibitors | 310,000 compounds, 3.5% hits;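 note: Gal4-VP16 expression switched on by copper sulfate through the metallothionein promoter; nearly all actives have a fitted effect of over 50% in size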
CtBP-E1A blk: inhibitors of CtBP/E1A interaction. AID 651724. 340,000 compounds, 0.49% hits. activity change, % (no concentration beside the values). AlphaScreen GST-E1A/His-CtBP binding, 1536-well; active compounds read low; in the data active = activity change below about -65%; inconclusive = mostly about -30% to -63%
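Homogeneous bead-based format: GST-tagged E1A captured on glutathione donor beads, His-tagged CtBP on nickel acceptor beads; compounds precede bead addition by 2 h at 37 °C.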
A number is an active result; . = inactive; ? = inconclusive; / = not tested or not shown; [ ] = another dose, or the depositor's remark. Unless noted, calls come from the whole dose curve; as a rule, active = well fitted curve in the direction sought with a large enough effect; inconclusive = small, poorly fitted or top-dose-only effect, or another doubt; inactive = no such curve, though single readings can be large; an effect the other way counts as inactive or inconclusive.

SMILES	Six1-Eya2 inh	CBFb-RUNX1 inh	MBNL1-CUG inh	RORgamma inh	VP16 counter	CtBP-E1A blk
CCOC(=O)C1(C)CCN1C(=O)c1cccnc1Oc1ccccc1 (stereo unspecified)	.	/	/	/	/	.
CCN(CC)C(=O)CSc1nnc(-c2c[nH]c3ccccc23)o1	.	/	.	.	.	/
CCCN1C(=O)c2ccccc2NC1c1ccc(O)c(OCC)c1 (stereo unspecified)	.	/	.	.	.	/
COc1ccc(C(=O)NCCS(=O)(=O)N(C)C2CCCCC2)cc1	.	/	/	/	/	.
N/C(=N\OC(=O)c1cccc([N+](=O)[O-])c1)c1ccccn1	.	.	/	?	.	.
Cc1c(Cl)cccc1NC(=S)N1CCCN(Cc2ccc(F)cc2)C1	.	.	.	16µM	?	.
Cc1ccc(C(=O)CC(=O)c2cccc(F)c2)c(O)c1	.	.	.	11.2µM	?	.
Cc1cc2c(NC(=O)Nc3ccccc3)cccc2nn1	?	.	?	.	.	?
COC(=O)CC(NC(=O)c1ccc(C)cc1)c1ccccc1 (stereo unspecified)	.	.	.	8.9µM	.	.
CCCCc1nnc(NC(=O)CCS(=O)(=O)c2ccc(Cl)cc2)s1	.	/	/	/	/	.
Cc1c(NC(=S)N/N=C/c2ccc([N+](=O)[O-])cc2O)c(=O)n(-c2ccccc2)n1C	-84	/	?	.	.	-93
Clc1ncnc2scc(-c3ccc(Br)cc3)c12	.	.	.	11µM	?	.
Oc1ccc(CN2CCCc3ccccc32)c2cccnc12	-93	?	.	7.9µM	13µM	.
Cn1cc(S(=O)(=O)N2CCc3ccccc32)cc1C(=O)NC(C)(C)C	.	/	.	.	5µM	.
O=C(Nc1nnc(-c2ccco2)o1)c1ccc(N2C(=O)CCC2=O)cc1	.	.	.	11µM	?	.
NC(=O)N/N=C/c1cn(-c2ccccc2)nc1-c1ccccc1	.	.	.	.	?	.
CC(C)(C)S(=O)(=O)c1cnc2c(-c3ccc(Cl)cc3)cnn2c1N	.	.	.	2.8µM	.	.
CCOC(=O)c1cnc2ccccc2c1Nc1ccc2c(c1)OCCO2	.	.	?	11.2µM	?	.
COc1ccc2cc(C(=O)NCc3ccco3)c(=Nc3ccc(C(=O)O)cc3)oc2c1	.	.	.	1.12µM	2.82µM	.
C[C@H]1CN([C@@H](C)CO)C(=O)CCCn2cc(nn2)CO[C@@H]1CN(C)C(=O)Nc1ccc(F)cc1	.	/	/	/	/	.
COc1ccc(NC(=O)C2CCCN(S(=O)(=O)c3ccc4c(c3)CCCN4C(C)=O)C2)cc1Cl (stereo unspecified)	.	/	.	.	?	?
Cc1ccc(F)cc1C(=O)N1CCCC(c2cc(C(=O)Nc3ccccc3Cl)no2)C1 (stereo unspecified)	.	/	/	/	/	.
CN1CCN(CCCN2c3ccccc3Sc3ccccc32)CC1	/	.	/	.	.	/
COc1cc(=O)n(C)c2ccccc12	.	.	.	13µM	.	.
COc1ccc2cc(C3CC=C(COC(C)=O)CN3S(=O)(=O)c3ccccc3[N+](=O)[O-])n(C(=O)OC(C)(C)C)c2c1 (stereo unspecified)	.	/	/	/	/	.
SMILES	Six1-Eya2 inh	CBFb-RUNX1 inh	MBNL1-CUG inh	RORgamma inh	VP16 counter	CtBP-E1A blk
CC1(C(=O)Nc2ccc3nc[nH]c3c2)CCN1C(=O)C1(c2ccccc2)CCCC1 (stereo unspecified)	.	/	/	/	/	.
Cc1cccc(-n2c(-c3csc(C)c3C)n[nH]c2=S)c1	.	.	.	2.51µM	11.2µM	.
O=C(N/N=C/C=C/c1ccco1)c1cccnc1	.	.	?	.	.	.
CC(Nc1ccc2c(c1)OCCO2)C(=O)N1CCc2ccccc21 (stereo unspecified)	.	.	.	?	.	.
COc1ccc(-c2cn[nH]c2-c2ccc(OC)cc2O)cc1	.	/	.	?	20µM	.
COc1ccc(NS(=O)(=O)c2cccc(C(=O)N/N=C/c3cn(-c4ccccc4)nc3-c3ccccc3)c2)cc1	.	.	.	?	.	.
CSc1ccccc1NC(=O)CN(C)CC(=O)Nc1ccc(Cl)cc1F	.	.	.	11µM	?	.
CCCCNC(=O)COC(=O)C1CCN(S(=O)(=O)c2ccc3c(c2)OCCO3)CC1	.	/	/	/	/	.
Cc1cc(NCCCCO)n2c(nc3ccccc32)c1C#N	.	.	.	.	.	.
O=C1C(NS(=O)(=O)c2cccs2)=C(N2CCN(c3cccc(C(F)(F)F)c3)CC2)C(=O)c2ccccc21	-68	?	?	.	.	-80
COc1c[nH]n(C2CCCCC2)c(=O)c1=O	.	.	.	20µM	?	.
CNc1ncnc2c1ncn2[C@H]1C[C@H](O)[C@@H](CO)O1	/	.	/	/	/	/
Cc1nc2c(=O)[nH]c(=S)[nH]c2[nH]c1=O	-66	/	/	/	/	.
CC(C)CNC(=S)NC(=O)c1ccc(F)cc1	.	.	.	7.9µM	?	.
Cc1nc(C(F)(F)F)ccc1C(=O)N1CCC1(C)C(=O)NS(=O)(=O)c1cccc(F)c1 (stereo unspecified)	.	/	/	/	/	.
C=CCn1c(O)c(N=NC(=S)Nc2cccc(OC)c2)c2ccccc21	?	/	?	0.79µM	2.5µM	?
Cc1cc(C)cc(NC(=S)NC(=O)CCN2C(=O)c3ccccc3C2=O)c1	.	.	.	3.55µM	4.47µM	.
Cc1cc(NC(=O)/C=C/c2ccc(F)cc2)n(-c2nc3ccccc3[nH]2)n1	.	.	.	1.3µM	1µM	.
CSc1cc(-c2ccc(Cl)cc2)c(C(=O)NC(C)C)s1	.	.	.	.	.	.
CC(=O)/C(=N\Nc1ccccc1)Sc1nnc(-c2ccccc2)n1-c1ccccc1	.	.	.	10µM	?	.
COc1ccc([C@@H]2[C@@H]3C(=O)N(C(C)(C)C)C(=O)[C@@H]3[C@]3(Cc4ccc(Cl)cc4)C(=O)N(c4cccc(C)c4)C(=O)N23)cc1	.	/	.	.	.	.
COc1cccc(/C=N/NC(=S)Nc2cccc(C(=O)O)c2)c1	.	.	.	10µM	.	.
Cc1ccc(/C=N/NC(=O)Cc2ccc(Cl)cc2)c(O)c1	.	/	.	0.224µM	0.562µM	.
CCOC(=O)COc1ccc(S(=O)(=O)NC2CC2)cc1	.	/	.	.	.	.
O=C1c2ccccc2C(c2nnnn2-c2ccc3c(c2)OCCO3)N1Cc1cccnc1 (stereo unspecified)	.	/	/	/	/	.
O=C(Nc1ccc(S(=O)(=O)N2CCCC2)cc1)c1ccccc1	.	/	/	/	/	.
C[C@H]1Cc2c(COc3ccccc3)nc3c(c2CO1)CN(C(=O)Cc1cccs1)CC3	/	.[13.1 µM]	/	/	/	/
O=C(NC1(Cc2ccccc2)CCN(CCc2cccs2)C1=O)c1ccccc1 (stereo unspecified)	.	/	/	/	/	.
COC(=O)CN=Cc1c(C)[nH]n(-c2ccccc2)c1=O	.	.	.	.	.	.
